LmPK inhibitor: blocks Leishmania mexicana pyruvate kinase activity. Q27686. purified LmPK, Kinase-Glo ATP luminescence, 1 h. Potency, µM (series often up to 57.5 µM), for the others: at the highest dose activity change, negative = inhibition, most hits filed as inhibitors. actives 0.37% (n = 290,000). AID 1721; note: potency is the fitted concentration of half-maximal effect; % is set by controls: 0 for no effect and ±100 for the full control effect
Target sequence (Q27686 whole entry, looked up): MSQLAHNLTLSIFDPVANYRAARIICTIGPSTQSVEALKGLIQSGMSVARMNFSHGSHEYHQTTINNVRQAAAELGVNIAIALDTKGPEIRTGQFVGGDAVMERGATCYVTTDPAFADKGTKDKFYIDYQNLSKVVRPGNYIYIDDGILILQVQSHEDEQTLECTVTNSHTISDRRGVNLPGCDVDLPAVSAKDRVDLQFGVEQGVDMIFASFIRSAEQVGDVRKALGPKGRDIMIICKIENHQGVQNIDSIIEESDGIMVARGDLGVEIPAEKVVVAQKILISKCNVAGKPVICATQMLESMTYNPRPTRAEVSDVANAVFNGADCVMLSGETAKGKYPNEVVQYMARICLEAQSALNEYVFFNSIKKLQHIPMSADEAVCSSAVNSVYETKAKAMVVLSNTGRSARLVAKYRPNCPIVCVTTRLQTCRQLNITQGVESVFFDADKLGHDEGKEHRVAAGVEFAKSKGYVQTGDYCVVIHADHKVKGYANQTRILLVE
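0.1 nM LmPK, 0.5 mM PEP, 0.1 mM ADP; 50 mM imidazole pH 7.2, 7 mM MgCl2, 50 mM KCl; 1 h RT. Kinase-Glo luminescence readout, normalized to no-enzyme (full inhibition) and uninhibited wells.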
Tb PYK inh: inhibitors of Trypanosoma brucei pyruvate kinase; TbPYK enzyme, Kinase-Glo Plus ATP luminescence, 45 min; Q57TT1; Potency, µM (doses to about 76.8 µM), for the others: top-dose activity, negative = inhibition, actives largely listed as inhibitors; actives 0.12% (n = 410,000); note: potency is the fitted concentration of half-maximal effect; % is set by controls: 0 for no effect and ±100 for the full control effect; nearly all actives have a fitted effect of over 50% in size
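Screened from lowest to highest concentration, compounds were pinned into TbPYK/substrate mixtures, and ADP (130 uM final) was added. Plates sat at room temperature for 45 min prior to Kinase-Glo Plus detection by luminescence.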
Shiga toxin inh: blocks Shiga toxin action in Vero cells; Vero cells, Shiga toxin protein synthesis inhibition reporter; inhibition, % at 38.7 µM; actives 9.2% (n = 290,000); in the data active = inhibition mostly above about 28%, no sharp cut-off; inactive = mostly below about 43%; note: 0% is about no effect
Giardia FBPA inh: inhibitors of Giardia lamblia fructose-1,6-bisphosphate aldolase; A8B2U2; Potency, µM (titrated, usually from 59.6 µM), inactives show at the highest dose activity, negative = inhibition, hits mostly inhibitors; actives 0.71% (n = 290,000); purified Giardia FBPA; AID 2451; note: potency is the fitted concentration of half-maximal effect; % is set by controls: 0 for no effect and ±100 for the full control effect; nearly all actives have a fitted effect of over 55% in size
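40 nM FBPA preincubated 10 min at RT with compound (up to 57.5 uM final), then substrate plus GAPDH/TPI/NAD/arsenate coupling and diaphorase/resazurin added. Fluorescence read after 20 min at RT, 525/598 nm.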
Cycloheximide cs: affects cycloheximide protein synthesis inhibition readout, counter-screen. cell reporter, cycloheximide protein synthesis inhibition counterscreen. max response, %. actives 12% (n = 300,000). AID 2314; in the data active = max response mostly above about 13%, no sharp cut-off; inactive = mostly below about 14%; note: read at 38.3 µM for the half of the compounds with a filed dose; 0% is about no effect
Sm TGR block: inhibitors of Schistosoma mansoni thioredoxin glutathione reductase; purified TGR, DTNB reduction, TNB absorbance 405 nm; Potency, µM (titrated, usually from 114 µM), for the others: at the highest dose activity change, negative = inhibition, actives largely listed as inhibitors; actives 3% (n = 360,000); note: potency is the fitted concentration of half-maximal effect; % is set by controls: 0 for no effect and ±100 for the full control effect; nearly all actives have a fitted effect of over 60% in size
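TGR 20 nM + NADPH 100 uM (dispensed conc.), cpd preinc 15 min RT; start with NADPH (500 uM addition) then DTNB (15 mM addition). Kinetic TNB absorbance, 405 nm filter. Four-parameter Hill fit across titration.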
Active calls of the source: *; ? = inconclusive; · = no result shown; + = active, no number. Many of the other results were omitted from the sample, so hits are more common in it than they were. Unless noted, calls come from the whole dose curve; as a rule, active = well fitted curve in the direction sought with a large enough effect; inconclusive = small, poorly fitted or top-dose-only effect, or another doubt; inactive = no such curve, though single readings can be large; an effect the other way counts as inactive or inconclusive.

SMILES	LmPK inhibitor	Tb PYK inh	Shiga toxin inh	Giardia FBPA inh	Cycloheximide cs	Sm TGR block
COc1ccccc1-n1cc(C(=O)NCC(=O)N2CCN(c3ccccc3)CC2)c2ccccc2c1=O	2.5%	0.3%	50.1*	-7.2%	30.2*	-18.6%
FC(F)(F)Oc1ccc(NC2=NCCCS2)cc1	5.5%	0.5%	38.7*	3.8%	33.0*	12.0%
CN(C)c1ccc(-c2ccnc3c2CC(C)(C(=O)NCc2cccc(Cl)c2)O3)cc1 (stereo not drawn)	·	1.7%	·	·	·	·
CN(C)/C=C1/C(=O)N(c2ccc([N+](=O)[O-])cc2)N=C1c1ccccc1	-2.9%	·	82.7*	-0.1%	34.2*	-18.1%
O=C(NCCc1ccccc1)c1ccccc1F	-16.5%	-8.9%	108.8*	3.5%	35.5*	86.0%
CCOc1ccc2nc(N3CCCC(C(=O)NCCc4ccc(OC)cc4OC)C3)sc2c1 (stereo not drawn)	·	2.8%	·	·	·	-0.8%
N#Cc1cccc(Cn2nnc(-c3ccccc3)n2)c1	1.3%	-3.6%	21.5	-8.6%	12.9*	6.4%
Cc1ccc(S(=O)(=O)N2CCOCC2)cc1C(=O)N1CCN(c2ccc(C(F)(F)F)cn2)CC1	·	-3.8%	·	·	·	·
COCCN(C(=O)C1CCN(C(=O)c2ccccc2C)CC1)c1c(N)n(CC(C)C)c(=O)[nH]c1=O	·	-21.2%	·	·	·	-34.3%
CCOC(=O)C1=C(COC(=O)Cc2c(F)cccc2Cl)NC(=O)NC1C (stereo not drawn)	·	-3.3%	·	·	·	-3.5%
O=C(NCc1ccc(Cl)cc1)Nc1ccc(F)cc1	0.5%	1.6%	28.7	1.7%	48.7*	1.7%
CSc1ccccc1OCc1cc(C(=O)N(C)C(C)c2nc(C)cs2)no1 (stereo not drawn)	-5.4%	-0.9%	20.4	·	18.3*	-15.0%
O=C(NCCCCc1ccccc1)c1ccccc1F	-2.2%	3.8%	18.8	4.4%	16.6*	-26.6%
O=C(COC(=O)c1ccc(O)cc1O)N=c1sccn1Cc1ccccc1Cl	·	7.4%	·	·	·	-8.7%
CCC(=O)OC1(C)C(=O)C2=COC(c3ccc(OC)cc3)=CC2=C(Br)C1=O (stereo not drawn)	-21.5%	-24.2%	-2.7	-10.8%	-2.1	11.2µM*
CC(C)(C)NC(=O)C(c1ccc(O)cc1)N(Cc1ccco1)C(=O)Cn1nnc(-c2cccs2)n1 (stereo not drawn)	3.1%	-0.6%	-4.5	-3.2%	-1.4	17.8µM*
NC1=C(Cl)C(=O)c2ccccc2C1=O	·	-31.5%	·	·	·	·
CSCC[C@H](NC(=O)[C@H](CCCN=C(N)N)NC(=O)[C@@H]1CCCN1C(=O)[C@H](Cc1ccccc1)NC(=O)[C@H](C)NC(=O)[C@H](CC(C)C)NC(=O)[C@H](Cc1ccc(O)cc1)NC(=O)[C@H](CC(N)=O)NC(=O)[C@@H](N)CCSC)C(N)=O	·	·	-14.9	5.3%	-4.1	·
O=CC(Br)P(=O)(N1CCOCC1)N1CCOCC1 (stereo not drawn)	0.9%	?	10.3	0.0%	-3.1	44.7µM*
COC(=O)C1Cc2c([nH]c3ccccc23)CN1C(C)=O (stereo not drawn)	6.4%	-7.8%	-2.6	-5.7%	-3.1	?
COc1cc(/C=N/NC(=O)c2ccncc2)ccc1OCCN1CCCCC1	0.7%	1.3%	+	4.0%	35.4*	-0.5%
Cc1ccc(S(=O)(=O)Nc2ncnc3ccccc23)cc1	-3.8%	0.7%	26.8	2.2%	15.6	-12.9%
Cc1cccc(N(C)C(=O)CCS(=O)(=O)c2ccc3c(c2)n(C)c(=O)c(=O)n3C)c1	·	-7.4%	·	·	·	9.3%
Cc1ccc(SCCNC(=O)c2ccccc2F)cc1	-8.8%	3.8%	24.9	-1.0%	13.3*	9.9%
O=C(N/N=C/c1cn(-c2ccccc2)nc1-c1cccnc1)c1cccnc1	-0.8%	1.1%	2.2	2.6%	5.4	1.1%
CC(C)CNC(=O)C1(C)CCCN1Cc1ccccc1OC(F)F (stereo not drawn)	·	4.2%	·	·	·	·
CC(C)c1cnc2c(c1SCC(=O)Nc1ccc(OC(F)(F)F)cc1)c(=O)n(C)c(=O)n2C	·	-25.0%	·	·	·	2.9%
Cc1cccc(N(C)C(=O)CCS(=O)(=O)c2ccc3c(c2)oc(=O)n3C)c1	·	1.2%	·	·	·	39.8µM*
NS(=O)(=O)c1c(Sc2ccccc2C(=O)O)ccc2ccccc12	-0.6%	-2.8%	·	8.2%	29.9*	-13.0%
Cc1cccc(OCC(=O)O/N=C(\N)c2ccccn2)c1C	-20.4%	4.3%	64.8*	1.6%	28.1*	19.3%
